Compound activity from PubChem.
GCN5L2 inh: GCN5L2 (KAT2A) acetyltransferase inhibition | Q92830 | GCN5L2 HAT assay, ThioGlo1 CoA-SH fluorescence | Potency, µM (series often up to 58.9 µM), most hits filed as inhibitors | 390,000 tested, 0.21% active
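Enzyme at 20nM final was mixed with library compounds for 15 min at room temperature. Peptide H3(1-25) at 75uM, acetyl-CoA at 70uM and ThioGlo1 at 50uM were then added. Plates were read immediately and after 20 min (Ex340nm/Em540nm).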
APE1 inh: inhibitors of human APE1 endonuclease; recombinant APE1, TAMRA/BHQ-2 abasic DNA cleavage fluorescence; AID 2517; P27695; Potency, µM (doses to about 65.8 µM), hits mostly inhibitors; 350,000 tested, 0.35% active; note: nearly all actives have a fitted effect of over 55% in size
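Enzyme (0.75 nM final) and test compound are incubated 15 min at room temperature before adding 50 nM quenched THF abasic-site duplex. Cleavage dequenches TAMRA, followed at 525/598 nm over three reads one minute apart.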
BLM inh: Bloom syndrome helicase (human) inhibition; Potency, µM (top dose mostly 56.1 µM), actives largely listed as inhibitors; AID 2528; recombinant BLM DNA unwinding, fluorescence dequenching; P54132; 350,000 tested, 0.2% active; note: nearly all actives have a fitted effect of over 35% in size
Target sequence (P54132 whole entry, looked up): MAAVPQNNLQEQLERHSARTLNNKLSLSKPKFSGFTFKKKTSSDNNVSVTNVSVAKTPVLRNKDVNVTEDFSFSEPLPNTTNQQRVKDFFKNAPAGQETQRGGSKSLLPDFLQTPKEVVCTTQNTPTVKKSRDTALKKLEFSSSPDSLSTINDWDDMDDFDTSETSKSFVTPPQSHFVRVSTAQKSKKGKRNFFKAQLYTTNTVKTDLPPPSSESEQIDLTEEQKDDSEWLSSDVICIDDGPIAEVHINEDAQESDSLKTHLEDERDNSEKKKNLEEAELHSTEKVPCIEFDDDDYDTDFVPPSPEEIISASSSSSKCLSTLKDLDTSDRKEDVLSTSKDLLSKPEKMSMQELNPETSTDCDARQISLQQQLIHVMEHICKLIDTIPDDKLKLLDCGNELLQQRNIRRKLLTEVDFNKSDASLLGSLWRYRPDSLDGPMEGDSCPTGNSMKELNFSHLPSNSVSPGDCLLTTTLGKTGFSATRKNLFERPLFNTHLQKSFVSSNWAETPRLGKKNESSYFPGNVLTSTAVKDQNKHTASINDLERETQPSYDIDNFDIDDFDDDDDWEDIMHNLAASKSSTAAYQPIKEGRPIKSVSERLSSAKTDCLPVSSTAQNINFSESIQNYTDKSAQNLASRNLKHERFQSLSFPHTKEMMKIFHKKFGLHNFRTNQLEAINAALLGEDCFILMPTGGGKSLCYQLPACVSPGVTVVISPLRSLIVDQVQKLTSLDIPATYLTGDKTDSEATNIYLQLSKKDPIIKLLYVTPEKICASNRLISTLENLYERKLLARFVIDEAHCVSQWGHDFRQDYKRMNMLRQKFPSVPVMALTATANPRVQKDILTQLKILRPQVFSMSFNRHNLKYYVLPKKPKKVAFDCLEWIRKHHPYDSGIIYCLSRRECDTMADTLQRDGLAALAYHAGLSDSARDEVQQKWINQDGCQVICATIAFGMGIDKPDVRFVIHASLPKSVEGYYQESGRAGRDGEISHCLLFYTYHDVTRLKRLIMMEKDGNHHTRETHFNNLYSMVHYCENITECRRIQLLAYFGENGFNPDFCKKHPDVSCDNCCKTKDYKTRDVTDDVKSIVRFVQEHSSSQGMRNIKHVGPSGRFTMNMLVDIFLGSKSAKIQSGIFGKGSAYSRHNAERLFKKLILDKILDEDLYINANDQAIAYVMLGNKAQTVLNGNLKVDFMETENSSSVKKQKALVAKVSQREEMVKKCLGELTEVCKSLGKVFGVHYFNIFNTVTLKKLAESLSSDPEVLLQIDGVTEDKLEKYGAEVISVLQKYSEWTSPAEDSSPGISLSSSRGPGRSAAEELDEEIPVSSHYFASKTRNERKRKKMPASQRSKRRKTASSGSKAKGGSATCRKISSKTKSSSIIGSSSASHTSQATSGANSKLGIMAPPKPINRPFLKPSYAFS
KDM4E inh: blocks human JMJD2E demethylase activity; B2RXH2; JMJD2E catalytic domain, FDH-coupled NADH fluorescence (FDH is formaldehyde dehydrogenase); Potency, µM (series often up to 57.1 µM), usual class: inhibitors; 230,000 tested, 1.6% active; AID 2147; active = well fitted inhibition curve with a large enough effect, not every such curve was filed as active; inconclusive = small, poorly fitted or top-dose-only effect, or another doubt; inactive = no such curve, though single readings can be large or run the other way; note: nearly all actives have a fitted effect of over 50% in size
RECQ1 helicase: inhibitors of human RECQ1 DNA helicase; 240,000 tested, 0.54% active; Potency, µM (series often up to 57.3 µM), actives largely listed as inhibitors; RECQ1 DNA unwinding, red fluorescence kinetic read; note: nearly all actives have a fitted effect of over 30% in size
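RECQ1T1 50 nM; forked duplex (20 bp + 30-nt ss tails) 200 nM, ATP 2 mM final; pH 8.0, 2 mM MgCl2, 2.5 ug/ml poly(dI-dC); 15 min compound preincubation; discontinuous kinetic read over 2 h at RT.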
L3MBTL1 inh: L3MBTL1 (human) inhibition; AlphaScreen L3MBTL1–H3K9me1 peptide binding; Q9Y468; Potency, µM (doses to about 57.1 µM), usual class: inhibitors; 230,000 tested, 0.66% active; note: nearly all actives have a fitted effect of over 60% in size
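Read-out is AlphaScreen signal from streptavidin donor and nickel chelate acceptor beads (10 ug/mL final each) bridging L3MBTL1 (50 nM) and biotinylated K9-monomethylated H3(1-15) peptide (75 nM), after 30 min compound exposure at room temperature.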
Numbers stand for hits; n = inactive; u = inconclusive; x = no result given; ! = repeats disagree; [ ] = remark or other dose. Only a selection was taken, and hits are over-represented in it overall. Unless noted, calls come from the whole dose curve; as a rule, active = well fitted curve in the direction sought with a large enough effect; inconclusive = small, poorly fitted or top-dose-only effect, or another doubt; inactive = no such curve, though single readings can be large; an effect the other way counts as inactive or inconclusive.

SMILES | GCN5L2 inh | APE1 inh | BLM inh | KDM4E inh | RECQ1 helicase | L3MBTL1 inh
CCOc1ccc(/C=c2\sc3nc(-c4ccco4)nn3c2=O)cc1OCC | n | n | n | n | n | n
O=C(Nc1nc(-c2ccccn2)cs1)c1cc(Cl)ccc1[N+](=O)[O-] | n | n | n | u | n | 10µM
O=C(CCCCCNC(=O)c1ccccc1)N/N=C/c1ccccc1O | n | n | n | 25µM | n | n
CCc1cccc(NC(=O)CN2C(=O)CCc3cc(S(=O)(=O)N4CCOCC4)ccc32)c1 | n | x | n | x | x | x
O=C(O)CN1C(=O)/C(=C/c2ccc(N3CCCCC3)o2)SC1=S | n | n | n | 32µM | n | 32µM
C=CCn1c(SCC(N)=O)nnc1-c1ccccc1O | n | n | n | n | n | n
CC(=O)Nc1ccc(NC(=O)CCc2c(C)nc3c(c(C)nn3-c3ccccc3)c2C)cc1 | n | x | n | x | x | x
CC1CCN(S(=O)(=O)c2ccc3c(c2)CCC(=O)N3CC(=O)Nc2cccc(C#N)c2)CC1 | n | 4.74µM | n | x | x | u
Cc1ccc(C(=O)N2CCc3ccccc3C2)cc1S(=O)(=O)N1CCOCC1 | n | n | n | x | x | x
O=C(O)c1ccc(N=C2SCC(=O)N2Cc2ccccc2)cc1 | n | n | n | n | n | n
COc1ccc(S(=O)(=O)NCCCN2CCCC2=O)c(OC)c1 | n | n | n | x | x | x
CNCc1ccccc1Sc1ccc(O)c(O)c1 | n | 31.6µM | n | 14.1µM | u | u
COC(=O)c1ccc(COc2ccc(/C=N/Nc3cccc(C(=O)O)c3)cc2)cc1 | n | u | n | n | n | 25.1µM
O=C(C[n+]1cccc(CO)c1)Nc1nc2ccccc2s1 | n | n | n | 10µM | n | n
Nc1ccc2oc(=O)ccc2c1I | n | n | n | x | n | x
Cn1c(=O)c2c(nc(Cl)n2CCOc2ccccc2)n(C)c1=O | n | n | n | x | x | x
CCCCCCCC1=CC2=CC(=O)C(C)(O)C(=O)C2=CN1CCCC (centres undefined) | x | n[12.4 µM] | n[12.4 µM] | x | n[11.5 µM] | x
CCOc1ccc(CNc2ccc(N3CCN(Cc4ccccc4)CC3)cc2)cc1 | n | n | n | x | x | n
COc1cc(S(=O)(=O)N2CCN(c3ccccn3)CC2)ccc1Br | n | n | n | x | x | n
Nc1ccccc1Sc1ccc(C(=O)c2ccccc2C(=O)O)cc1[N+](=O)[O-] | 20µM | n | n | u | n | n
c1ccc(N2CCN(c3nc4ccccc4n4nnnc34)CC2)cc1 | n | n | n | u | n | 3.5µM
COc1cccc(C2(O)CC(C(F)(F)F)=NN2C(=O)c2ccccn2)c1 (centres undefined) | 25µM | n | n | n | n | n
Cc1[nH][nH]c(=O)c1C(c1ccc(-c2ccccc2C(=O)O)o1)c1c(C)[nH][nH]c1=O | n | u | u | n | n | 31.6µM
Cn1cnnc1SCC(=O)c1ccc(O)c(O)c1 | n | n | n | 10µM | n | n
CCc1ccccc1OCC(=O)NCC1COc2ccccc2O1 (centres undefined) | n | n | x | x | x | n
SMILES | GCN5L2 inh | APE1 inh | BLM inh | KDM4E inh | RECQ1 helicase | L3MBTL1 inh
Cc1ccc(C(=O)NCc2ccc3c(c2)CCN3C(=O)c2ccc(C)cc2)cc1 | n | x | n | x | x | x
CC(C)(C)C(=O)c1sc2nc(-c3cccs3)cc(C(F)(F)F)c2c1N | n | n | n | 6.3µM | n | n
CC1CCCCC1NC(=O)C(C)N1C(=O)c2ccccc2C1=O (centres undefined) | n | n | x | x | x | n
COc1ccc(OC)c(N=c2ssnc2Cl)c1 | 28µM | n | n | 13µM | n | n
CCc1nn2c(=O)cc(COc3ccc(/C=C4\C(=N)N5N=C(C)SC5=NC4=O)cc3)nc2s1 | u | u | 13µM | u | u | x
CCCN1C(=O)S/C(=C/c2ccc(N3CCOCC3)o2)C1=O | n | n | n | 8.9µM | n | n
NC(=O)C1CCN(c2nc(-c3cccc4ccccc34)cs2)CC1 | x | n | x | x | x | x
COc1cc(O)c2c(=O)c(O)c(-c3ccc(O)c(O)c3)oc2c1 | n | u | n | 22µM | u | x
COc1cc(CNc2ccc(N3CCCC3)cc2)cc(Cl)c1OC | n | n | n | 14µM | n | u
Cc1ccc(S(=O)(=O)N(C(=O)c2ccncc2)c2ccc(OC(=O)c3ccncc3)c3ccccc23)cc1 | n | n | n | 16µM | n | n
CC(C)c1ccc(S(=O)(=O)c2nnn3c2nc(N2CCN(C)CC2)c2sccc23)cc1 | n | x | n | x | x | x
CCn1c(CSc2nnc(-c3cccnc3)n2-c2ccccc2C)nc2cc(C(=O)O)ccc21 | n | u | n | u | 32µM | u
Cc1ccc(CN=C(N)Nc2nc(C)cc(C)n2)cc1 | n | n | n | n | n | n
COc1cc(/C=N/N=C2/C(=O)Nc3ccccc32)ccc1O | n | n | n | n | n | n
CC[n+]1c(/C=C/C=C/N(C(C)=O)c2ccccc2)sc2ccccc21 | n | n | n | n | n | n
